CBX7 AlphaScr: CBX7 chromodomain binding inhibitors, primary screen, biochemical, AlphaScreen; AID 1224903, 2016; normalised signal (fraction of DMSO) (no concentration beside the values); 1.1% of 66,000 active; AlphaScreen His6-CBX7 / biotin-H3K27me3 peptide binding; active compounds read low; Chromobox protein homolog 7 (Homo sapiens), O95931; in the data active = normalised signal below about 0.5
Target sequence (O95931 whole entry, looked up): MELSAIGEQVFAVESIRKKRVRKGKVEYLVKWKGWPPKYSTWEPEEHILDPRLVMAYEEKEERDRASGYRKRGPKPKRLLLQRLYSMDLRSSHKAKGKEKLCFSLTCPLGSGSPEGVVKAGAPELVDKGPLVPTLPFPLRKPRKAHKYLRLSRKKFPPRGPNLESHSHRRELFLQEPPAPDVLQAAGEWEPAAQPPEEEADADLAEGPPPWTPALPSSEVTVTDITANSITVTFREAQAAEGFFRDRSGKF
Numbers without * were called inactive; ! = not active in a repeat. This is one part of a sample in which hits are shown more often than they occur.

SMILES	CBX7 AlphaScr
CCN(CC)CCCNC(=O)Cc1cn(C)c2ccccc12	0.98
COc1cc2c(cc1OC)C1C(C(=O)NCCc3cccc(C)c3)c3ccccc3C(=O)N1CC2 (stereo not given)	1
Cc1ccc(-c2nn(CCC(=O)Nc3ccc(F)cc3)c(=O)c3ccccc23)cc1	1.1
COc1cc(S(=O)(=O)NCCc2c(C)[nH]c3ccc(C)cc23)c(C)cc1C	0.35*
CC(=O)N1CCc2cc(S(=O)(=O)NCCC(=O)N3CCCCCC3)ccc21	1
C=CCN1C(=O)N(c2ccc(F)cc2)C(=O)C1CC(=O)Nc1ccc(C(=O)OCC)cc1 (stereo not given)	1
CCc1ccc2nc(N3CCC(C(=O)NCCCN4CC(C)CC(C)C4)CC3)sc2c1 (stereo not given)	1.4
O=C(CN1C(=O)CSc2ccccc21)NCCCN1CCOCC1	0.98
Fc1ccc(Nc2c(-c3ccccc3)nc3ccccn23)cc1	1
O=C(Nc1nnc(-c2ccccc2)s1)c1ccc(S(=O)(=O)N2CCOCC2)cc1	1
CCOC(=O)c1cnc2c(C)cc(C)cc2c1Nc1ccc(C)cc1	1.3
COCCNC(=O)CCc1cn(Cc2ccc(C)cc2)c2ccccc12	0.75
Cc1nnc(NC(=O)c2ccc(S(=O)(=O)N(C)Cc3ccccc3)cc2)o1	0.0081*
CCCCn1cnc2cc(NCc3cccc(OC)c3OC)ccc21	0.54
COc1ccc(-c2nc(-c3ccccc3)c(-c3ccc(Oc4ccccc4)cc3)[nH]2)cc1	0.47*
COc1ccccc1-n1c2c(cc(C(=O)N3CCC(C)CC3)c1=O)C(=O)CC(C)(C)C2	1
Clc1ccc(-c2csc(Nc3ccc(Br)cc3)n2)cc1	0.7
COc1ccc(-n2ccnc2SCC(=O)Nc2cccc(C)c2)cc1	0.61
CCc1nnc(NC(=O)c2cc3sccc3n2Cc2ccc(F)cc2)s1	1
COc1ccccc1NC(=O)c1cnn(-c2ccccc2)c1NC(=O)c1cccc(F)c1	1.1
COc1ccc(NC(=O)C(=O)NCCc2ccccc2)cc1OC	1.1
Cc1[nH]c2ccc(OCc3ccccc3)cc2c1CCNC(=O)c1ccnn1C	0.48*
O=c1[nH]c2ccc(NCc3ccc(OCc4ccc(Cl)cc4)cc3)cc2[nH]1	0.86
Brc1ccc(-c2nc(-c3ccccc3)c(-c3ccc(Oc4ccccc4)cc3)[nH]2)cc1	0.76
COC(=O)c1c[nH]n2c(NC3CCCC3)c(-c3cccc(OC)c3)nc12	0.38*
SMILES	CBX7 AlphaScr
COc1ccc(CNC(=O)c2cnn3c(C)c(Cc4ccccc4Cl)c(C)nc23)cc1	1
C=CCN(c1ccccc1)S(=O)(=O)c1ccc2c(c1)CCN2C(=O)C1CCC1	1.3
COc1ccc(-c2cn(-c3ccccc3)c(SCC(=O)Nc3ccc(F)cc3)n2)cc1OC	0.66
Cc1cccc(OCC(O)Cn2cnc3cc(C)c(C)cc32)c1 (stereo not given)	0.045*
Cc1ccc(NC(=O)CCc2nnc3ccc(N4CCN(C)CC4)nn23)cc1C	1
Cc1ccc(C)c2[nH]c(=O)c(CCNC(=O)c3ccccc3)cc12	1.1
COc1ccc(CNc2ccc3c(c2)nc(C)n3Cc2ccccc2)cc1OC	0.4*
CCCC(=O)Nc1ccc(Cl)c(-c2nc3ncccc3o2)c1	1
c1ccc(-c2nc(-c3cccnc3)[nH]c2-c2ccccc2)cc1	0.31*!
CCOc1ccc(Nc2nc(-c3ccc(OC)c(F)c3)cs2)cc1	1
Cc1oc(-c2ccc(Cl)cc2)nc1CN1CCC(C(=O)NC2CC2)CC1	0.97
Cc1ccc(NC(=O)Nc2ccc(Cc3ccncc3)cc2)cc1C	1
O=C1Nc2ccccc2OC1CC(=O)N1CCN(C2CCCCC2)CC1 (stereo not given)	0.96
c1ccc2c(-c3nc(C4CCCCC4)no3)cc(-c3ccncc3)nc2c1	0.49*
CC(C)N(CCCNC(=O)C1CCN(c2nnc(-n3cccc3)s2)CC1)Cc1ccccc1	1
Cc1cc2ncn(CC(O)COc3ccc(C(=O)O)cc3)c2cc1C (stereo not given)	1
CCCCN(CCCC)S(=O)(=O)c1ccc(C(=O)Nc2nc(-c3ccncc3)cs2)cc1	1
COc1ccc2c(c1)-c1nc(NC(=O)c3ccccc3C)sc1CC2	0.94
CCn1cnc2cc(NCc3cccc(OC)c3OC)ccc21	0.94
COC(=O)c1c[nH]n2c(NC3CCCCC3)c(-c3cccc(OC)c3)nc12	0.55
COc1ccc(CNc2sc3c(c2C(=O)Nc2ccc(OC)cc2OC)CCC3)cc1	0.83
O=C(CSc1nnc(CNC(=O)c2c(F)cccc2Cl)o1)Nc1ccccc1	0.91
COc1ccc(-n2c3c(cc(C(=O)Nc4cccc(C)c4)c2=O)C(=O)CC(C)(C)C3)cc1	0.97
COc1cc(OC)cc(-c2cc3nc(C)c(CCC(=O)NCc4ccc(F)cc4)c(C)n3n2)c1	1
Fc1cccc(Nc2nc(-c3ccccc3F)nc3ccccc23)c1	1.1
SMILES	CBX7 AlphaScr
COc1ccc(C(=O)Nc2nnc(COc3ccc(Br)cc3)s2)cc1OC	1.1
CC(=O)Nc1ccc2c(c1)nc(C)n2Cc1ccccc1	1.2
Cc1ccc(Nc2c(-c3ccccn3)nc3ccc(C)cn23)cc1	0.084*
O=C(CSc1nccn1-c1ccccc1)Nc1cccc(F)c1	0.86
Cc1noc(C)c1S(=O)(=O)N1CCC(C(=O)NCCc2ccccc2)CC1	0.97
COc1ccc(-c2csc(Nc3ccc(S(N)(=O)=O)cc3)n2)cc1C	0.55
COc1ccc(Nc2nc(-c3ccc(Cl)c(Cl)c3)cs2)cc1	0.78
Cc1ccc(-n2cc(-c3ccc4c(c3)OCO4)nc2SCC(=O)Nc2cc(C)cc(C)c2)cc1	0.49*
CCCCN(C)CCCNC(=O)c1cc(Nc2ccc(OC)c(OC)c2)nc2ccccc12	0.74
NC(=O)c1c(NC(=O)c2cc(-c3ccc(O)cc3)on2)sc2c1CCCC2	1.1
Cc1ccc2nc(-c3ccccn3)c(Nc3ccccc3)n2c1	0.11*
CCOc1ccc(S(=O)(=O)c2cn(Cc3ccccc3)c3ccc(OC)cc3c2=O)cc1	0.93
Cc1c(C)n(CC(O)CNC2CCCCC2C)c2ccccc12 (stereo not given)	0.88
CCC1Oc2ccccc2N(CC(=O)NCc2ccc(OC)cc2OC)C1=O (stereo not given)	0.9
Cc1ccc(-n2ncc3c(Nc4cccc5c4CCCC5)ncnc32)c(C)c1	0.97
CCOC(=O)c1cnc2ccc(OC)cc2c1Nc1ccc(N(C)C)cc1	0.26*
Fc1ccc(-c2[nH]c(-c3c[nH]c4ccccc34)nc2-c2ccccc2)cc1	0.42*
COc1ccc(-c2nc(-c3ccccc3)c(-c3ccc(Sc4ccccc4)cc3)[nH]2)cc1	0.52
CC(C)c1ccc(NC(=O)C2CCN(S(=O)(=O)c3ccc4c(c3)CCC(=O)N4)CC2)cc1	1
O=C(NC1CC1)c1ccc2nc(N3CCOCC3)sc2c1	1.2
CCOC(=O)c1c(NC(=O)c2ccccc2Br)sc2c1CCC(C)C2 (stereo not given)	1.4
O=C1Nc2ccccc2SC(c2ccccc2)C1O (stereo not given)	0.19*
CCCCN1C(=O)C(O)(CC(=O)c2ccc(C(C)C)cc2)c2cc(Br)ccc21 (stereo not given)	0.66
CCCOc1ccc(C(=O)Nc2ncc(Cc3ccc(Cl)cc3)s2)cc1	1.1
COc1ccc(CN2C(=O)c3cccnc3C2Nc2ccc(OC)c(Cl)c2)cc1 (stereo not given)	0.16*
COc1ccc(OC)c(N2CC(c3nc4ccccc4n3Cc3ccccc3)CC2=O)c1 (stereo not given)	0.96

Source: PubChem (Bradner/Qi Labs at DFCI)
